According to paper PMC7862700, “An all-to-all approach to the identification of sequence-specific readers for epigenetic DNA modifications on cytosine”:

What was measured:
Test in all cases: DAPPL (digital affinity profiling via proximity ligation, sequencing); 10 mM Tris-HCl pH 7.5, 50 mM NaCl, 1 mM DTT, 4% glycerol, room temperature, 30 min; GST-TFs on glutathione beads, 16-mer random dsDNA library, 0.1% formaldehyde crosslink after washing; high values mean tight binding
FEV = target: T1, FEV (Homo sapiens, UniProt Q99581 1-238); conditions: protein: recombinant; tags: N-terminal GST; dsDNA, one strand shown
T1 sequence: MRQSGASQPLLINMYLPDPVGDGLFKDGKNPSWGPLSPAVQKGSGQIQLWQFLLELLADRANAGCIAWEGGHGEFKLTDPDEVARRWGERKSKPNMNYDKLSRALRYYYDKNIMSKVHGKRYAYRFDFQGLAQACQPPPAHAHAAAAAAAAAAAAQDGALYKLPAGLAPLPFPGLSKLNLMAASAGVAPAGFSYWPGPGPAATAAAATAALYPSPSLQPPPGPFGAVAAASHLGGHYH
Method in brief: (§1)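 Binding signal is given per hexamer as its read frequency for a factor divided by its frequency in the tag-only sample. GST-fused human transcription factors were expressed in yeast, captured on glutathione beads, barcoded with DNA and pooled with that sample, then incubated with 200 nmole of a 16-mer random double-stranded DNA library in Tris/NaCl/DTT/glycerol buffer for 30 min at room temperature. The pools were then washed, crosslinked, proximity-ligated, amplified by PCR and sequenced on an Illumina NextSeq500.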

ETV5 = ETV5 (Homo sapiens, UniProt P41161 1-510); conditions: protein: recombinant; tags: N-terminal GST; dsDNA, one strand shown
Method in brief: as §1

HSF1 = HSF1 (Homo sapiens, UniProt Q00613 1-529); conditions: protein: recombinant; tags: N-terminal GST; chain copies: 3; dsDNA, one strand shown
Method in brief: as §1

SPIC = target: T2, SPIC (Homo sapiens, UniProt Q8N5J4 1-248); conditions: protein: recombinant; tags: N-terminal GST; dsDNA, one strand shown
T2 sequence: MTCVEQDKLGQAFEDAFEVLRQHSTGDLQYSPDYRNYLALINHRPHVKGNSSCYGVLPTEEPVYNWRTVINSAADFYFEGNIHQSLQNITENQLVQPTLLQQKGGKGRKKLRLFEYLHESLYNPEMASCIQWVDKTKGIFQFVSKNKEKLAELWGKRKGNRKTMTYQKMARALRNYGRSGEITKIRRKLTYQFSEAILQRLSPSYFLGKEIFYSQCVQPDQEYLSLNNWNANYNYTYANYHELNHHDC
Method in brief: as §1

ELF4 = ELF4 (Homo sapiens, UniProt Q99607 1-663); conditions: protein: recombinant; tags: N-terminal GST; dsDNA, one strand shown
Method in brief: as §1

ELK4 = target: T3, ELK4 (Homo sapiens, UniProt P28324-2 1-405); conditions: protein: recombinant; tags: N-terminal GST; dsDNA, one strand shown
T3 sequence: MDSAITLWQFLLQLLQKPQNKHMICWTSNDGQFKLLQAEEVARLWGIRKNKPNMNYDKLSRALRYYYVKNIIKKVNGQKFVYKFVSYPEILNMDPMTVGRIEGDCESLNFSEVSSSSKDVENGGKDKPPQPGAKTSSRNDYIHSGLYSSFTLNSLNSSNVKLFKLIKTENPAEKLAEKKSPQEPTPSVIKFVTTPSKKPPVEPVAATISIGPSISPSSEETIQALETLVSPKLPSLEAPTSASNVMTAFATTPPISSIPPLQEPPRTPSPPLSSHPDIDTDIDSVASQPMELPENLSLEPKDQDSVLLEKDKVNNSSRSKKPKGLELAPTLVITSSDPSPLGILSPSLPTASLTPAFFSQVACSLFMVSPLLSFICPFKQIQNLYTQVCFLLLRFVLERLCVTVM
Method in brief: as §1

ETV2 = target: T4, ETV2 (Homo sapiens, UniProt O00321 1-342); conditions: protein: recombinant; tags: N-terminal GST; dsDNA, one strand shown
T4 sequence: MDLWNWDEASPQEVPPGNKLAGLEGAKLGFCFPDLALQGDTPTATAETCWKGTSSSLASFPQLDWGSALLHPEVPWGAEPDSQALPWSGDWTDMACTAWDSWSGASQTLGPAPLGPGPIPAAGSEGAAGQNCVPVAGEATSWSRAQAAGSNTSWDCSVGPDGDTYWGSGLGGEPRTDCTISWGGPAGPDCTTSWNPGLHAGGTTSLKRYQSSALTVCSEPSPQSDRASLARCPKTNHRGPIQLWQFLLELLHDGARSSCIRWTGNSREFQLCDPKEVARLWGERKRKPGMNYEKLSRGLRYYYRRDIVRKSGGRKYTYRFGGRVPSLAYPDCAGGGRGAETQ
Method in brief: as §1

ELF3 = target: T5, ELF3 (Homo sapiens, UniProt P78545 1-371); conditions: protein: recombinant; tags: N-terminal GST; dsDNA, one strand shown
T5 sequence: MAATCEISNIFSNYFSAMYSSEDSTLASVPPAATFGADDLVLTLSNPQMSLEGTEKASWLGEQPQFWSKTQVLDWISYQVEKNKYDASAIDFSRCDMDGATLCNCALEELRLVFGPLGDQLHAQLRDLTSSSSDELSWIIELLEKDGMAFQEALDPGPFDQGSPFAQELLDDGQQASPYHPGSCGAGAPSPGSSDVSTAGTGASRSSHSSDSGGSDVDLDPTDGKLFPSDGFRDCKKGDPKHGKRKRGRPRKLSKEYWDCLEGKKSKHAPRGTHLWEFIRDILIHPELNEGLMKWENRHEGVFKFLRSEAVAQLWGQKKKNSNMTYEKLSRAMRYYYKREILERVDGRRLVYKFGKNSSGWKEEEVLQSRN
Method in brief: as §1

CRX = CRX (Homo sapiens, UniProt O43186 1-299); conditions: protein: recombinant; tags: N-terminal GST; dsDNA, one strand shown
Method in brief: as §1

ETV1 = ETV1 (Homo sapiens, UniProt P50549 1-477); conditions: protein: recombinant; tags: N-terminal GST; dsDNA, one strand shown
Method in brief: as §1

ERF = target: T6, ERF (Homo sapiens, UniProt P50548 1-548); conditions: protein: recombinant; tags: N-terminal GST; dsDNA, one strand shown
T6 sequence: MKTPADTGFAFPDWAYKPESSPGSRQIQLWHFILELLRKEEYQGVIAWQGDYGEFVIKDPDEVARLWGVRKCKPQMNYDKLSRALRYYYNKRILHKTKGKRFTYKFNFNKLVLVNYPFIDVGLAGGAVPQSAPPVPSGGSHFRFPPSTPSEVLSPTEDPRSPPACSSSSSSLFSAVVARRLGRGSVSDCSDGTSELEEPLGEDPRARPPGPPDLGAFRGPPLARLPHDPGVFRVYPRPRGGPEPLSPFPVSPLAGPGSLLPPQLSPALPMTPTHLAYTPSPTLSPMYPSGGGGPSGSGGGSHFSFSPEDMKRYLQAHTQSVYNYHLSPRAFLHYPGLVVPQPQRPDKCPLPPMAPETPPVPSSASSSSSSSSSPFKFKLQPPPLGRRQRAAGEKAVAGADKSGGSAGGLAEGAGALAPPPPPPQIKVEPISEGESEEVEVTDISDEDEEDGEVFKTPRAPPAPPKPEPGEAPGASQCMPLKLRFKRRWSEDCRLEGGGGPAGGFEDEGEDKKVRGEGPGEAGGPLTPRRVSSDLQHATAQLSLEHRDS
Method in brief: as §1

ETV3L = target: T7, ETV3L (Homo sapiens, UniProt Q6ZN32 1-361); conditions: protein: recombinant; tags: N-terminal GST; dsDNA, one strand shown
T7 sequence: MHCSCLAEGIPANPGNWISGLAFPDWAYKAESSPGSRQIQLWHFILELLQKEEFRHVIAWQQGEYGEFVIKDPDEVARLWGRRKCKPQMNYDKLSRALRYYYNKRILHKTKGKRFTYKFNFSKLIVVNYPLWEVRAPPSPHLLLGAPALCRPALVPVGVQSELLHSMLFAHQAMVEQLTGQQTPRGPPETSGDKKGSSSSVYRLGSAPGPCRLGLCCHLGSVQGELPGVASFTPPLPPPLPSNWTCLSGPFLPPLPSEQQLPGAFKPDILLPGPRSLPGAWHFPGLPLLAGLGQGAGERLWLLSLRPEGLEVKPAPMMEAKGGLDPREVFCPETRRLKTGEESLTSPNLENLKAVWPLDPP
Method in brief: as §1

ETS2 = target: T8, ETS2 (Homo sapiens, UniProt P15036 1-469); conditions: protein: recombinant; tags: N-terminal GST; dsDNA, one strand shown
T8 sequence: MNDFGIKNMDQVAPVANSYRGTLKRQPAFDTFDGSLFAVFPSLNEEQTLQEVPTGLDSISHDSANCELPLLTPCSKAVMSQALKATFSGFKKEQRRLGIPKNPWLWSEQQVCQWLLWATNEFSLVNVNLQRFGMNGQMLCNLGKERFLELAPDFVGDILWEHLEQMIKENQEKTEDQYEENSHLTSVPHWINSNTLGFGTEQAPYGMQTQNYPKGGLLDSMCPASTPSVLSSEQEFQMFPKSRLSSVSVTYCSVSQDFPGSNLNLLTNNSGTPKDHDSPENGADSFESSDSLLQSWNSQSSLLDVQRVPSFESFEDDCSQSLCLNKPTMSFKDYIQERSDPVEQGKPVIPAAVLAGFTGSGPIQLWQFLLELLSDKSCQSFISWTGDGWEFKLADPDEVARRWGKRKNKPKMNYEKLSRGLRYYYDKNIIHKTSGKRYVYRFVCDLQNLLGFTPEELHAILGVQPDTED
Method in brief: as §1

SPDEF = target: T9, SPDEF (Homo sapiens, UniProt O95238 1-335); conditions: protein: recombinant; tags: N-terminal GST; dsDNA, one strand shown
T9 sequence: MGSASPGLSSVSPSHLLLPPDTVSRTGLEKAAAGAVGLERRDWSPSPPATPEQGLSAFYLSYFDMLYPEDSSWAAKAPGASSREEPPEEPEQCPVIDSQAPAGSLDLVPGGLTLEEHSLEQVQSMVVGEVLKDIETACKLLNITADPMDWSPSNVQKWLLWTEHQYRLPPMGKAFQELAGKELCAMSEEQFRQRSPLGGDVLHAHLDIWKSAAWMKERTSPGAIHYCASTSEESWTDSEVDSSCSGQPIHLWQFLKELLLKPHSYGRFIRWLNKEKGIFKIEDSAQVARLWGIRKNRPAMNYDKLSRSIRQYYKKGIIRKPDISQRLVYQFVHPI
Method in brief: as §1

ETV7 = target: T10, ETV7 (Homo sapiens, UniProt Q9Y603 1-341); conditions: protein: recombinant; tags: N-terminal GST; dsDNA, one strand shown
T10 sequence: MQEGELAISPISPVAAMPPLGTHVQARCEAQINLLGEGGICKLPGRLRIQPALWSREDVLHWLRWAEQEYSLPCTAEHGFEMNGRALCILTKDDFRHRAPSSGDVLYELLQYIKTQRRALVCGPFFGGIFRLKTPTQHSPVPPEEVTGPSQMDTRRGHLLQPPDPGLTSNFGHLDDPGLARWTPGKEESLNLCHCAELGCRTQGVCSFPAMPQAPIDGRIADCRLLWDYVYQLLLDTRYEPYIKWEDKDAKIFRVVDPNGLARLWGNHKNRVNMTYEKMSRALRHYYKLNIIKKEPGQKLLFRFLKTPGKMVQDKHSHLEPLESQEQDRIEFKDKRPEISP
Method in brief: as §1

ELF5 = target: T11, ELF5 (Homo sapiens, UniProt Q9UKW6-2 1-255); conditions: protein: recombinant; tags: N-terminal GST; dsDNA, one strand shown
T11 sequence: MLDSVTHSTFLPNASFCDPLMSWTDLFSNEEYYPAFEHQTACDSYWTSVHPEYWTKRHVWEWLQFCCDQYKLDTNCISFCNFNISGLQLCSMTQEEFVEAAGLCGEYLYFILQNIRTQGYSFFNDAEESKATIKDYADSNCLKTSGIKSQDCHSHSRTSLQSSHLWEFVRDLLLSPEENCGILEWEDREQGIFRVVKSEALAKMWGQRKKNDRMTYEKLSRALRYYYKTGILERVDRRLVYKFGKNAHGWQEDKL
Method in brief: as §1

ETV3 = target: T12, ETV3 (Homo sapiens, UniProt P41162-2 1-143); conditions: protein: recombinant; tags: N-terminal GST; dsDNA, one strand shown
T12 sequence: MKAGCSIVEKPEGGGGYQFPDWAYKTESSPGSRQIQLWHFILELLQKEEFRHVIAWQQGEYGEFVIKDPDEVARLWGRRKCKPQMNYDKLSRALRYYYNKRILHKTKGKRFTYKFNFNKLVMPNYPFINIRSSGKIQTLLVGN
Method in brief: as §1

ETV6 = ETV6 (Homo sapiens, UniProt P41212 1-452); conditions: protein: recombinant; tags: N-terminal GST; dsDNA, one strand shown
Method in brief: as §1

Sequence of ETV1 (P50549 whole entry): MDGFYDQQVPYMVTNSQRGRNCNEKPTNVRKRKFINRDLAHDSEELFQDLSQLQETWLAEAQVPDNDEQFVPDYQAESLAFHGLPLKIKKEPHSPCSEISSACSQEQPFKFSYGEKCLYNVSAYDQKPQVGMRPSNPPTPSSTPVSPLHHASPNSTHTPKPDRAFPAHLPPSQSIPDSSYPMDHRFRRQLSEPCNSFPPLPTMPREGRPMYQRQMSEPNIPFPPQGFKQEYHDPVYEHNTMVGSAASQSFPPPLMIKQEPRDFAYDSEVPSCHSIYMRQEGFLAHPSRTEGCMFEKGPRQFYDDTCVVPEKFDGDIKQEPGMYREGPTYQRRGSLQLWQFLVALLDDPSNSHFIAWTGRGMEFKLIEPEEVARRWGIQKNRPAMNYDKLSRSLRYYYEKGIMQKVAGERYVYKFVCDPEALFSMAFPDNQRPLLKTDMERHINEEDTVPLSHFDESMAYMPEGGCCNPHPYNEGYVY
Sequence of ETV6 (P41212 whole entry): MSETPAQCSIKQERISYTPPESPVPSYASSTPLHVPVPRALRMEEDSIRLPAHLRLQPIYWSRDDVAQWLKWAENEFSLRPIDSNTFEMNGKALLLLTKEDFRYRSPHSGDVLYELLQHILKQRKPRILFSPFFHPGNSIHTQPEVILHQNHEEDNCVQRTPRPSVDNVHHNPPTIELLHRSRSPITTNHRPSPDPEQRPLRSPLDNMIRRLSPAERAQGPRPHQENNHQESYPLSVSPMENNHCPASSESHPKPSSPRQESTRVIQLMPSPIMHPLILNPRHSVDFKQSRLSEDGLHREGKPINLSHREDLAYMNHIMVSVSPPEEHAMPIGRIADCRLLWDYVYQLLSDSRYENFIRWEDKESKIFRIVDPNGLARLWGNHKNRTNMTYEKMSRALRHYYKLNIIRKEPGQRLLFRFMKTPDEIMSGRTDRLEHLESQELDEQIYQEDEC
Sequence of CRX (O43186 whole entry): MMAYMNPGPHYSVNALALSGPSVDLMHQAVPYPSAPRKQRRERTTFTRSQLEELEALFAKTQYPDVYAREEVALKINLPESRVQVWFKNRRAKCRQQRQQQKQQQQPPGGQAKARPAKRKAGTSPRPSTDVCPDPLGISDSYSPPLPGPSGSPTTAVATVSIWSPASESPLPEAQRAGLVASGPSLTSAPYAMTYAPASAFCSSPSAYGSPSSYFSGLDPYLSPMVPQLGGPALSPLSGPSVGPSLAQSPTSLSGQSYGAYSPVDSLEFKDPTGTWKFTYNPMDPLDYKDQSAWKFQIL
Sequence of HSF1 (Q00613 whole entry): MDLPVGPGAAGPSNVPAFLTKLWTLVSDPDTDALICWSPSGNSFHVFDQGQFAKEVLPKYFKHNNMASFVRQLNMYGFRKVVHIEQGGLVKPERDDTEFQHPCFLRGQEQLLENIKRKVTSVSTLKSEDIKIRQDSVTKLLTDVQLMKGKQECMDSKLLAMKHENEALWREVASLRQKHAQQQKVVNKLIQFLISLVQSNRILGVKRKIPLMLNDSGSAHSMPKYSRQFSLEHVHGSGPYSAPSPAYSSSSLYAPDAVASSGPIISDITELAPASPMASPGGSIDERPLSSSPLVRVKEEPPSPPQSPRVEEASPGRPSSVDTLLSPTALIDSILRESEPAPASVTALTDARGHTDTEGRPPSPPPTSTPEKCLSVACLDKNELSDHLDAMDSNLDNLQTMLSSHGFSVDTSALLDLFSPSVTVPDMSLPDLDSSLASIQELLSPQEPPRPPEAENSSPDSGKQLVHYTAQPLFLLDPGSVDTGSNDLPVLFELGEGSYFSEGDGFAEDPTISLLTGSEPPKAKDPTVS
Sequence of ELF4 (Q99607 whole entry): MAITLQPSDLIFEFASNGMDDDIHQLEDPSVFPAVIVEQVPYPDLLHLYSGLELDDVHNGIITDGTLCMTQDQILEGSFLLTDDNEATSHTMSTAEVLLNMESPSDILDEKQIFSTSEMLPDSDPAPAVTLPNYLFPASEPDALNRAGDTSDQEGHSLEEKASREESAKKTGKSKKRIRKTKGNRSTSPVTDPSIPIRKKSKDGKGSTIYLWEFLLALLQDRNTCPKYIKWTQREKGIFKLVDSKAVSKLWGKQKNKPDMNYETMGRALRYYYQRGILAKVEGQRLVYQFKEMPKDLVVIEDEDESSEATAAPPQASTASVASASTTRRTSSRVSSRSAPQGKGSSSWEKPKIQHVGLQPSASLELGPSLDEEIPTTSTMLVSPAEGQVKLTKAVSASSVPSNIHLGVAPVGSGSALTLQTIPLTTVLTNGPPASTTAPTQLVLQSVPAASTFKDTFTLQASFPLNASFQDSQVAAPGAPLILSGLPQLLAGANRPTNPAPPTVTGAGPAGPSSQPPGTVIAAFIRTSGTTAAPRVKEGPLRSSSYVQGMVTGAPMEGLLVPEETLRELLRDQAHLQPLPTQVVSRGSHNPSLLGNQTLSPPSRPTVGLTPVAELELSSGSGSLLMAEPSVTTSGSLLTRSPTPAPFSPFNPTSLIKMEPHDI
Sequence of ETV5 (P41161 whole entry): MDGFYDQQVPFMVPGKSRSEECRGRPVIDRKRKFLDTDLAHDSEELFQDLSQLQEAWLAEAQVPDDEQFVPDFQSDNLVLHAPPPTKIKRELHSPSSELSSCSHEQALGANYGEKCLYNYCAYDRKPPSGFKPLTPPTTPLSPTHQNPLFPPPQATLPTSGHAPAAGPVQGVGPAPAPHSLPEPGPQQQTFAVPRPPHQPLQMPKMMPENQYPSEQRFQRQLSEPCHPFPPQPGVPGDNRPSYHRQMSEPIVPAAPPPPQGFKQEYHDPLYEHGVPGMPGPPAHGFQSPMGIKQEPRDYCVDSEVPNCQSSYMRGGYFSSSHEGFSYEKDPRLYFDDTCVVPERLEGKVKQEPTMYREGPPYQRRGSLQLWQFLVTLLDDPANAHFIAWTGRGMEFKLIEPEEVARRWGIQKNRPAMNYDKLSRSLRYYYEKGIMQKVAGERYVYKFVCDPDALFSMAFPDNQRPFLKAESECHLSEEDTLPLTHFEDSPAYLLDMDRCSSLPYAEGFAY

With TTTTTA the binding signal (FEV) was 1.34 fold enrichment (6-mer frequency, TF over GST control), the binding signal (ETV5) was 1.3 fold enrichment (6-mer frequency, TF over GST control) and the binding signal (HSF1) was 1.42 fold enrichment (6-mer frequency, TF over GST control). For the same sequence, the binding signal (SPIC) was 1.32 fold enrichment (6-mer frequency, TF over GST control), the binding signal (ELF4) was 1.34 fold enrichment (6-mer frequency, TF over GST control) and the binding signal (ELK4) was 1.37 fold enrichment (6-mer frequency, TF over GST control). The binding signal (ETV2) was 1.38 fold enrichment (6-mer frequency, TF over GST control), the binding signal (ELF3) was 1.43 fold enrichment (6-mer frequency, TF over GST control) and the binding signal (CRX) was 1.65 fold enrichment (6-mer frequency, TF over GST control). For the same sequence, the binding signal (ETV1) was 1.32 fold enrichment (6-mer frequency, TF over GST control), the binding signal (ERF) was 1.26 fold enrichment (6-mer frequency, TF over GST control) and the binding signal (ETV3L) was 1.29 fold enrichment (6-mer frequency, TF over GST control). The binding signal (ETS2) was 1.34 fold enrichment (6-mer frequency, TF over GST control), the binding signal (SPDEF) was 1.29 fold enrichment (6-mer frequency, TF over GST control) and the binding signal (ETV7) was 1.35 fold enrichment (6-mer frequency, TF over GST control). For the same sequence, the binding signal (ELF5) was 1.27 fold enrichment (6-mer frequency, TF over GST control), the binding signal (ETV3) was 1.4 fold enrichment (6-mer frequency, TF over GST control) and the binding signal (ETV6) was 1.33 fold enrichment (6-mer frequency, TF over GST control).
